Most compounds without a hit are left out; they make up all but 1.8% or so of the library.
SSB-PriA inh: inhibitors of Klebsiella pneumoniae PriA binding to SSB C-terminal tail; inhibition, % at 33 µM; 430,000 tested, 0.6% active; AlphaScreen SSBct-PriA binding, biotinylated peptide; AID 1272365; in the data active = inhibition mostly above about 37%, no sharp cut-off; inactive = mostly below about 20%
PrP 5UTR inh: suppresses PrP 5' UTR mRNA reporter expression | cell-based PrP 5' UTR mRNA reporter, plate reader | inhibition, % (test concentration not listed) | 340,000 tested, 0.35% active | AID 488862; in the data active = inhibition above about 52%
PrPC TRFRET: reduces human prion protein on the cell surface | P04156 | 370,000 tested, 0.43% active | cell surface PrPC, TR-FRET read-out | inhibition, % at 13.8 µM; in the data active = inhibition above about 24%
PfHsp40 yeast: compounds rescuing yeast from Plasmodium falciparum HSP40 toxicity | S. cerevisiae expressing PfHsp40, growth rescue, ATP luminescence | growth rescue, % at 12.5 µM | 340,000 tested, 0.68% active; in the data active = growth rescue above about 28%, passing the limit was not always enough;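 note: yeast W303a lacking pdr1 and pdr3 grown in galactose medium; growth measured after three days at 30 °C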
MazEF act: increases E. coli MazEF RNase cleavage of RNA. P0AE70. FAM/BHQ RNA-DNA oligo cleavage fluorescence, 5 h. activation, % at 20 µM. 350,000 tested, 0.32% active; in the data active = activation above about 50%
PrP UTR cherry: prion 5' UTR mRNA inhibition, cherry-pick retest | cell-based prion protein 5' UTR reporter, plate reader | shares compounds with PrP 5UTR inh | inhibition, % at 2.5 µM | AID 504592 | 1,100 tested, 48% active; in the data active = inhibition above about 54%
PrPC TRFRET cf: confirmation of inhibitors of cell surface human prion protein; 1,500 tested, 65% active; shares compounds with PrPC TRFRET; cell surface PrPC level, TR-FRET; AID 743200; inhibition, % at 13.8 µM; in the data active = inhibition above about 25%
LD9 cytotox: kills or reduces viability of LD9 cells in PrPc counter-screen. shares compounds with PrPC TRFRET. LD9 cells cytotoxicity, luminescence viability. inhibition, % at 13.8 µM. 1,500 tested, 29% active. AID 743201; in the data active = inhibition above about 9.5%
Hits are given with their value; - = inactive; . = not tested or not shown; ! = not confirmed by another sample.

SMILES | SSB-PriA inh | PrP 5UTR inh | PrPC TRFRET | PfHsp40 yeast | MazEF act | PrP UTR cherry | others
Cc1nnc2c(SC(C)C)nc3ccccc3n12 | - | - | 33 | - | - | . | PrPC TRFRET cf=47;LD9 cytotox=-
COc1cccc(-c2ncc3ccccc3c2COC(=O)c2ccc(F)cc2)c1 | - | - | - | - | - | .
CO[C@H]([C@H](C)/C=C/N(C)C=O)[C@@H](C)C(=O)CC[C@H](C)[C@H](O)[C@H](C)[C@H]1OC(=O)/C=C/C(C)=C/C[C@H](O)C[C@@H]2C=CC[C@@H](C[C@H](OC)[C@@H](C)[C@@H](OC)C[C@@H](OC)[C@@H]1C)O2 | . | . | 47.8 | . | . | . | PrPC TRFRET cf=39.0;LD9 cytotox=26.4
Clc1ccc2c(NN=Cc3ccc(Br)cc3)ccnc2c1 | - | . | . | . | . | .
COc1ccc(CN(Cc2nc3ccccc3c(=O)[nH]2)C(=O)NC2CCCCC2)cc1 | - | - | 25 | - | - | . | PrPC TRFRET cf=-;LD9 cytotox=-
O=C(NCc1cnn2ccccc12)c1c[nH]c2ccccc12 | - | . | . | . | . | .
Cc1ccc(-n2nc3cc(C)c(NC(=S)NC(=O)/C=C/c4ccco4)cc3n2)cc1 | - | - | - | - | - | .
CN1CCc2c(sc(NC(=O)c3ccc([N+](=O)[O-])o3)c2C(N)=O)C1 | - | 91 | 44 | - | - | 97 | PrPC TRFRET cf=42;LD9 cytotox=61
CCN1C/C(=C\c2cccc([N+](=O)[O-])c2)C(=O)/C(=C/c2cccc([N+](=O)[O-])c2)C1 | - | 63 | - | - | - | 61
O=c1cc(-c2ccc(O)cc2)oc2ccc3ccccc3c12 | - | 78 | - | - | - | 73
O=C(c1cc(S(=O)(=O)NCc2ccco2)ccc1Br)N1CCOCC1 | - | 79 | - | - | - | -
CCCC1=Nc2cc(C(=O)NCCCOCC)ccc2Sc2ccccc21 | - | 58 | - | - | - | 84
Cc1ccc(OCCCC(=O)Nc2nc3ccccc3[nH]2)cc1 | - | - | - | - | - | .
Cc1cc(C)c(-c2csc(NC(=O)/C=C/c3cccs3)n2)c(C)c1 | - | - | 44.8 | - | - | . | PrPC TRFRET cf=41.3;LD9 cytotox=-
Cc1cc(C)c2nc(NNC(=O)c3ccc(S(=O)(=O)N4CCc5ccccc5C4)cc3)sc2c1 | - | - | - | - | - | .
COc1ccc2cc3c(N)nn(C(=O)c4ccccc4Cl)c3nc2c1 | - | 58 | - | - | - | -
COc1ccc(-n2c(=S)[nH]c3sc(-c4ccccc4)cc3c2=O)c(OC)c1 | - | - | - | - | - | .
CC1=Nc2ccc(C)cc2/C1=C/c1c(N)n2oc(C)cc2nc1=O | . | - | 46! | - | - | . | PrPC TRFRET cf=-;LD9 cytotox=-
CCCCCn1c(NC(=O)c2ccco2)c(C(=O)OCC)c2nc3ccccc3nc21 | - | - | . | - | - | .
COc1cc2sc3cc(NCc4ccc(C)o4)ccc3c(=O)c2cc1OC | - | - | - | - | - | .
O=C(CSc1ccc2ccccc2n1)NC1CC1 | - | - | - | - | - | .
CCN1C(=O)/C(=C2\SC(=S)N(NC(=O)c3ccccc3O)C2=O)c2ccccc21 | - | - | - | - | - | .
Cc1cccc(NC(=O)c2ccc3c(=O)n4c(nc3c2)CCCCC4)n1 | - | - | - | - | - | .
CCc1ccc(-c2cn3nc(C)c(C)nc3n2)cc1 | - | 85 | - | - | - | -
CCN(CC)Cc1cc(C(C)(C)C)cc(N2CCOCC2)c1O | - | 73 | - | - | - | -
SMILES | SSB-PriA inh | PrP 5UTR inh | PrPC TRFRET | PfHsp40 yeast | MazEF act | PrP UTR cherry | others
O=C(c1ccc(OC2CCN(CCc3ccccc3)CC2)cc1)N1CCCCC1CCCO (centres undefined) | - | - | - | - | - | .
Cc1ccc(C(=O)O/N=C(\N)c2ccccn2)cc1 | - | 87 | - | - | - | 94
CCN(CC)C(=O)CSc1nc2ccccc2c(=O)n1CCC(=O)N1CCN(c2ccccc2)CC1 | - | 56 | - | - | - | -
CC(C)(C)NC(=S)N1CCC(C(=O)c2ccc(Cl)cc2)CC1 | - | 56 | - | - | - | -
COc1ccc(C(=O)Nc2cccc(OC(=O)c3ccc(C)c(C)c3)c2)cc1 | - | - | - | - | - | .
C=C1[C@@H](C)C2[C@H](Cc3ccccc3)NC(=O)[C@]23[C@H](OC(C)=O)/C=C/[C@@](C)(O)C(=O)[C@@H](C)C/C=C/[C@H]3[C@@H]1O (some centres undefined) | . | . | 43.4 | . | . | . | PrPC TRFRET cf=37.8;LD9 cytotox=-
Cc1ccccc1N=Nc1c(N)n[nH]c1N | - | 55 | - | - | - | -
O=C(CN1CC(=O)Nc2ccccc21)Nc1ccc(F)c(F)c1 | - | - | - | 43 | - | .
Cc1ccc(-n2c(SCC(=O)N3CC(=O)Nc4ccccc43)nc3ccccc3c2=O)cc1 | - | - | - | - | - | .
N#CC(=Cc1ccccn1)c1nc(-c2ccc(Cl)cc2)cs1 | . | . | - | . | - | .
Cc1ccc2nc(NC(=O)c3ccccn3)sc2c1 | - | 88.7 | 25.2 | - | - | 86.2 | PrPC TRFRET cf=61.0;LD9 cytotox=77.0
CC(=O)O[C@@H]1/C=C/[C@](C)(O)C[C@@H](C)C/C=C/[C@H]2[C@H](O)C(C)=C(C)[C@H]3[C@H](Cc4ccccc4)NC(=O)[C@@]123 | . | . | . | . | - | .
O=C(CSc1ccc(F)cc1)N(Cc1ccco1)C1CCOCC1 | - | . | . | . | . | .
O=C(Nc1ccc2nc3n(c(=O)c2c1)CCCCC3)c1cc([N+](=O)[O-])ccc1F | - | - | - | - | - | .
CC(=O)NS(=O)(=O)c1ccc(NC(=O)C2c3ccccc3Oc3ccccc32)cc1 | - | - | - | - | - | .
Cc1cc(C)cc(NC(=O)c2ccc(Cn3nc(C)c(Cl)c3C)o2)c1 | - | - | - | - | - | .
Cc1ccc(CCC(=O)Nc2ncc(Cc3cccc(Cl)c3Cl)s2)o1 | - | 53 | - | - | - | 89
CCOC(=O)C1Oc2ccccc2C(c2ccc(C)cc2)=C1C(=O)OC (centres undefined) | - | - | - | - | - | .
Cc1cc(N)nc(=O)n1C1CC(O)C(CO)O1 (centres undefined) | - | 59 | - | - | - | -
Cc1cc2sc(C(=O)O)c(C)c2s1 | - | - | 30 | - | - | . | PrPC TRFRET cf=42;LD9 cytotox=-
Cc1ccc(Sc2cnc3ccccc3n2)cc1 | - | 88 | - | - | - | -
O=C(c1cc2n(n1)C(C(F)(F)F)CC(c1ccco1)N2)N1CCc2ccccc2C1 (centres undefined) | - | 64 | - | - | - | -
CN(C)c1ccc(-c2nnc3sc(-c4ccccn4)nn23)cc1 | 74 | . | . | . | . | .
O=C1OC(CCl)CN1Cc1ccc([N+](=O)[O-])cc1 (centres undefined) | - | - | - | - | - | .
COc1ccc(NC2CCCN(C(=O)C3(C)CCCCC3)C2)cc1OC (centres undefined) | - | - | - | - | - | .
CC(C)[C@@H]1Cc2[nH]c(=S)[nH]c(=O)c2[C@H](C)O1 | . | . | - | . | . | .
CC1CC1C(=O)Nc1nc(-c2cccs2)c(-c2cccs2)s1 (centres undefined) | - | - | 25 | - | - | . | PrPC TRFRET cf=-;LD9 cytotox=-
